Laboratory results taken from PubChem BioAssay (NCI).
Compounds without any hit were thinned out: in the full panel of roughly 79,000, 15% have a hit. A number with no mark means an inactive call. Activity calls are given as the source filed them. Cut-off read from the data, not from the text of the source: active = growth inhibition above about 70%; inactive = the rest.

Assays:
[1] = NCI Yeast Anticancer Drug Screen. Data for the rad50 strain (AID 155);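 note: 0% = growth of vehicle-only cultures of the same strain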; conditions: S. cerevisiae rad50 strain growth inhibition, stronger effect = higher value
How it was run: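 Inhibition values express reduced yeast growth in compound-treated cultures relative to vehicle-treated controls.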

[2] = NCI Yeast Anticancer Drug Screen. Data for the mec2-1 strain (AID 157); conditions: S. cerevisiae mec2-1 strain, stronger effect = higher value
How it was run: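 Vehicle-treated cultures served as reference for growth inhibition of compound-exposed mec2-1 yeast.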

[3] = NCI Yeast Anticancer Drug Screen. Data for the sgs1 mgt1 strain (AID 161);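 note: 0% = growth of cultures given vehicle only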; conditions: S. cerevisiae sgs1 mgt1 strain, stronger effect = higher value
How it was run: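 Test agents were incubated with a DNA-repair-mutant yeast strain. Growth was then read and compared against vehicle-treated controls.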

[4] = NCI Yeast Anticancer Drug Screen. Data for the cln2 rad14 strain (AID 165);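 note: 0% = growth equal to vehicle treated cultures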; conditions: S. cerevisiae cln2 rad14 strain, stronger effect = higher value
How it was run: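 Each compound was tested on cln2 rad14 yeast. Inhibition of growth was calculated against vehicle-exposed controls.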

[5] = NCI Yeast Anticancer Drug Screen. Data for the bub3 strain (AID 167); conditions: S. cerevisiae bub3 mutant strain, stronger effect = higher value
How it was run: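 Steps: expose the mutant yeast strain to compound; grow alongside vehicle-treated cultures; measure growth; express inhibition against the vehicle cultures.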

[6] = NCI Yeast Anticancer Drug Screen. Data for the mlh1 rad18 strain (AID 175); conditions: S. cerevisiae mlh1 rad18 strain growth inhibition, stronger effect = higher value
How it was run: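 Vehicle-treated cultures served as the reference for growth inhibition in a yeast strain carrying DNA damage repair alterations exposed to each compound.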

[7] = at 5.0 µM (retest, dose inferred, filed as 0.5)
[8] = at 50.0 µM (retest, dose inferred, filed as 5.0)

Compound	growth inhibition [1, 7]	growth inhibition [1, 8]	growth inhibition ([1]; at 50.0 µM)	growth inhibition [2, 7] [%]	growth inhibition [2, 8]	growth inhibition ([2]; at 50.0 µM)	growth inhibition [3, 7] [%]	growth inhibition [3, 8]	growth inhibition ([3]; at 50.0 µM)	growth inhibition [4, 7] [%]	growth inhibition [4, 8]	growth inhibition ([4]; at 50.0 µM)	growth inhibition [5, 7] [%]	growth inhibition [5, 8]	growth inhibition ([5]; at 50.0 µM)	growth inhibition [6, 7] [%]	growth inhibition [6, 8]	growth inhibition ([6]; at 50.0 µM)
CC(C)OC(=O)CCCCCC1CCCCC1	6%	9%	0.95%	-2	2%	13.5%	3	11%	1.4%	10	6%	31.7%	8	3%	-0.25%	4	7%	8.8%
O=C1C=CC(=O)C(c2ccccc2)=C1	12%	99% (active)	99.5% (active)	24	99% (active)	99.5% (active)	18	99% (active)	99.5% (active)	16	99% (active)	98.8% (active)	3	99% (active)	99.5% (active)	18	99% (active)	99.2% (active)
C[Si](C)(C)C1=C([Si](C)(C)C)C(Cl)(Cl)C1=O	10%	32%	12%	12	17%	9.35%	20	49%	72.2% (active)	6	40%	45.5%	16	33%	29.2%	18	38%	32.4%
CC(=O)C1CCC2C3CC(F)C4(O)CC(O)CCC4(C)C3CCC12C (stereo not given)	-120%	98% (active)	4.1%	-3	99% (active)	-1%	-1	95% (active)	62%	-6	58%	-9.95%	-4	33%	85.7% (active)	-20	99% (active)	32.4%
O=C(Nc1nc2ccc([N+](=O)[O-])cc2s1)C(=O)C(C1OC(=O)c2ccccc21)[N+](=O)[O-] (stereo not given)	8%	8%	88.7% (active)	-7	-7%	87% (active)	9	9%	88.9% (active)	13	13%	67.6%	4	4%	84% (active)	0	0%	76% (active)
O=C(Nc1c(Cl)cccc1Cl)Oc1c(Br)cc(Br)cc1Br	77% (active)	96% (active)	90.3% (active)	66	94% (active)	93% (active)	27	98% (active)	93.2% (active)	25	100% (active)	92.2% (active)	58	93% (active)	91% (active)	64	98% (active)	90.1% (active)
Cc1c(C)c(NC(=O)/C=C/C(=O)O)c(C)c(C)c1NC(=O)/C=C\C(=O)O	-14%	14%	61.7%	-6	37%	88.8% (active)	-13	11%	89.9% (active)	7	11%	42.2%	-4	35%	86.3% (active)	-31	58%	59.6%
CCCCN(CCCC)CCC(O)c1cc2c(c3ccccc13)CCCC2 (stereo not given)	1%	99% (active)	99.4% (active)	5	100% (active)	99.2% (active)	10	100% (active)	99.7% (active)	0	98% (active)	67.1%	10	99% (active)	97.8% (active)	9	99% (active)	99.5% (active)
CS(=O)(=O)OCCN(CCOS(C)(=O)=O)c1ccc(C=Nc2cc(Cl)c(O)c(Cl)c2)c(Cl)c1	-1%	28%	46.6%	42	4%	-5%	-1	32%	38.5%	0	3%	-23.1%	-1	-1%	1.25%	9	57%	86% (active)
CCc1cccc(C(C)(C)C)c1NC(=S)/N=C/C(C(=O)c1ccccc1)=C(\O)c1ccccc1	-4%	70% (active)	77.2% (active)	-11	66%	55.3%	-10	43%	68.9%	-13	45%	48.1%	-12	48%	80.3% (active)	-4	65%	75.6% (active)
